The values that follow come from PubChem BioAssay (EPA / NIEHS).

Each structure is given as a SMILES string. The source made the active and inactive calls. The calls were made as follows: active = hit-call score of the fitted dose curve at least 0.9, where 1 is the maximum; inactive = score below 0.9.

Read-out in the assay: matrix metalloproteinase-10 (MMP10), MMP10 (gene 4319)
Description: LTEA_HepaRG_MMP10: Life Technologies and Expression Analysis (LTEA) Assay for matrix metalloproteinase-10 (MMP10) using HepaRG (AID 2283517). The following applies: mRNA level, 48 h; actives raise or lower the signal. In a few lines:
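Transcript levels come from Fluidigm qRT-PCR normalized to three housekeeping genes, with curves fitted bidirectionally against 0.5% DMSO. Human HepaRG cells were dosed for 48 hours at concentrations up to 100 uM.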
As to `CSC(=O)c1cccc2nnsc12`, the call was inactive.
Still for that read-out and setting: in the case of `c1ccc(Nc2ccccc2)cc1` it was “inactive”.
As a reminder, the AC50 is the concentration giving half of the maximal activity seen. Turning to `CCOC(=O)NCCOc1ccc(Oc2ccccc2)cc1`, the AC50 was 50 µM (active).
Consider `CC(C)(c1ccc(O)cc1)c1ccc(O)cc1`, for which the call was inactive.
`Oc1ccc(C(c2ccc(O)cc2)C(Cl)(Cl)Cl)cc1`: the AC50 was 78.6 µM (active).
For `CCOC(=O)c1ccc(O)cc1`, the call was inactive.
Still for that read-out and setting: in the case of `CCCCCOC(=O)COc1cc(N2C(=O)C3=C(CCCC3)C2=O)c(F)cc1Cl` it was “inactive”.
With `C[C@]12CC[C@@H]3c4ccc(O)cc4C[C@@H](CCCCCCCCCS(=O)CCCC(F)(F)C(F)(F)F)[C@H]3[C@@H]1CC[C@@H]2O` (stereo partly specified), the AC50 is 0.116 µM (active).
Turning to `CCCCCCC(C)OC(=O)COc1nc(F)c(Cl)c(N)c1Cl` (stereo unspecified), the outcome was inactive.
The same measure, in the same setting: to `N[C@@H](Cc1cc(I)c(Oc2ccc(O)c(I)c2)c(I)c1)C(=O)O` belongs “inactive”.
`CCNc1nc(N)nc(Cl)n1`: the outcome was inactive.
Same read-out and setting: in the case of `COCCO` it was “inactive”.
Still for that read-out and setting: in the case of `CCN(Cc1c(F)cccc1Cl)c1c([N+](=O)[O-])cc(C(F)(F)F)cc1[N+](=O)[O-]` it was “inactive”; in that of `CN(C)C(=O)Nc1ccc(Cl)c(Cl)c1`, “inactive”.
As to `CCCCOCCOCCOCc1cc2c(cc1CCC)OCO2`, the molecule was classed as inactive.
The same measure, in the same setting: in the case of `CCOC(=O)C(C)Oc1ccc(Oc2cnc3cc(Cl)ccc3n2)cc1` (stereo unspecified) it was “inactive”; in that of `CCSC(=O)N(CC(C)C)CC(C)C`, “inactive”.
The same measure, in the same setting: to `COC(=O)CSc1cc(N=c2sc(=O)n3n2CCCC3)c(F)cc1Cl` belongs “inactive”; to `c1ccc2[nH]c(-c3cscn3)nc2c1`, “inactive”.
Take `CCCCC(CC)COC(=O)c1ccccc1C(=O)O` (stereo unspecified): the molecule was called inactive.
Still for that read-out and setting: in the case of `CCOC(=O)C(C)Oc1ccc(Oc2nc3ccc(Cl)cc3o2)cc1` (stereo unspecified) it was “inactive”.
